# Source: PubChem BioAssay (National Center for Advancing Translational Sciences (NCATS))
# TGFb SMAD3 inh: TGF-b pathway inhibition | Potency, µM (doses to about 46.1 µM), most hits filed as inhibitors | AID 588855 | HepG2 CAGA-GFP TGF-b/SMAD3 reporter, GFP fluorescence, 18 h; TGF-beta stimulated, 500 pg/mL final | 1.2% of 410,000 active; further: nearly all actives have a fitted effect of over 65% in size
#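 Using HEPG2 CAGA-GFP reporter cells at 1000 cells/well, we pinned test compounds, stimulated with recombinant TGF-beta (500 pg/mL final) and measured total well GFP after 18 h.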
# S2 tox: viability counter-screen for ATXN expression inhibitors | S2 cells (HEK-293 line with an ATXN2-luciferase reporter) viability, CellTiter-Fluor protease fluorescence, 24 h | Potency, µM (series often up to 56.7 µM), most hits filed as cytotoxic | 0.49% of 400,000 active | AID 651635; further: nearly all actives have a fitted effect of over 40% in size
# Giardia killer: Giardia lamblia killing; activity change, % at 7.66 µM, hits read low; Giardia lamblia trophozoite viability; 0.15% of 340,000 active; in the data active means activity change below about -80%; inconclusive means between about -30% and that limit;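 further: parasites exposed to compound for two days anaerobically before the ATP read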
#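 Trophozoites 100 cells/well + cpd; 48 hrs, 37 deg C, anaerobic. ATPLite 1-Step added, 15-30 min RT, luminescence read (ATP-based viability).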
# ATXN2 expr inh: ATXN2 expression inhibition. HEK-293 ATXN2-luciferase reporter, luminescence, 24 h. Potency, µM (top dose mostly 57 µM), hits mostly inhibitors. 0.72% of 360,000 active. AID 1745845; further: nearly all actives have a fitted effect of over 55% in size
#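 qHTS (up to 57 uM final) was run with 24 h compound exposure of reporter cells at 37 °C. Each well was multiplexed: SteadyGlo luminescence measured ATXN2-luciferase expression after a fluorogenic Gly-Phe-AFC viability readout (25 uM final).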
# HepG2 tox-1: counter-screen for TGF-b inhibitors: cytotoxicity in HepG2 cells | HepG2 CAGA-GFP viability, ATP luminescence, 18 h | Potency, µM (titrated, usually from 46.1 µM), usual class: cytotoxic | 0.76% of 410,000 active | AID 588856
#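 CellTiter-Glo luminescence gave cytotoxicity after 18 hours at 37 degrees C. The cells were HepG2 CAGA-GFP in 1% FBS DMEM, stimulated with 500 pg/mL TGF-beta after compound addition. %Activity was normalised to no-cell wells (complete cell-killing) and DMSO (no toxicity), and curves were fitted and classified.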
# uPA surface inh: cell surface uPA generation inhibition; cell surface uPA generation assay, qHTS; Potency, µM (doses to about 38.3 µM), usual class: inhibitors; 0.31% of 330,000 active; active means well fitted inhibition curve with a large enough effect; inconclusive means small, poorly fitted or top-dose-only effect; inactive means no such curve, though single readings can be large or run the other way; tested in mouse RAW 264.7 cells; further: nearly all actives have a fitted effect of over 55% in size
# TGFb confirm: TGF-b pathway inhibition, cherry-pick retest; AID 720534; HepG2 CAGA-GFP TGF-b reporter, GFP fluorescence, 18 h; cells stimulated with TGF-beta, 500 pg/mL; 63% of 1,600 active; shares compounds with TGFb SMAD3 inh; Potency, µM (series often up to 46.1 µM), hits mostly inhibitors; further: nearly all actives have a fitted effect of over 65% in size
# HepG2 tox-2: HepG2 cytotoxicity, TGF-b inhibitor counterscreen; shares compounds with TGFb SMAD3 inh; HepG2 CAGA-GFP viability, ATP luminescence, 18 h; cells stimulated with TGF-beta, 500 pg/mL; Potency, µM (series often up to 46.1 µM), hits mostly inhibitors; 27% of 1,600 active; further: nearly all actives have a fitted effect of over 70% in size
# TGFb CCL64 inh: blocks TGF-b signaling in CCL64 reporter cells. shares compounds with TGFb SMAD3 inh. CCL64 CAGA-GFP reporter, TGF-b stimulated, GFP fluorescence, 18 h. Potency, µM (doses to about 46.1 µM), actives largely listed as inhibitors. 41% of 1,600 active. AID 720536; further: nearly all actives have a fitted effect of over 65% in size
# TGFb COP inh: blocks TGF-b signaling in HepG2 COP reporter. shares compounds with TGFb SMAD3 inh. HepG2 COP-GFP TGF-b reporter, GFP fluorescence, 18 h; cells stimulated by added recombinant TGF-beta. Potency, µM (highest dose often 46.1 µM), actives largely listed as inhibitors. 3% of 1,600 active; further: nearly all actives have a fitted effect of over 70% in size
# A number is an active result; . = inactive; ? = inconclusive; / = not tested or not shown. In the library only some 2.6% were active in any assay of this set; here they are far more common. Unless noted, the call rests on the fitted dose curve; in most records, active means well fitted curve in the direction sought with a large enough effect; inconclusive means small, poorly fitted or top-dose-only effect, or another doubt; inactive means no such curve, though single readings can be large; an effect the other way counts as inactive or inconclusive.
SMILES,TGFb SMAD3 inh,S2 tox,Giardia killer,ATXN2 expr inh,HepG2 tox-1,uPA surface inh,TGFb confirm,HepG2 tox-2,TGFb CCL64 inh,TGFb COP inh
O=C(COc1ccccc1)N[C@@H]1c2ccccc2CC[C@H]1OCc1ccccc1,16µM,.,.,.,.,?,?,?,18µM,.
Cc1ccc(C(=O)N2CCc3ccccc32)o1,.,.,.,.,.,.,/,/,/,/
CCS(=O)(=O)c1ncc(Cl)c(C(=O)Nc2ccc(S(=O)(=O)N3CCC(C)CC3)cc2)n1,4.5µM,14µM,.,.,1.8µM,.,4.6µM,4.6µM,2.1µM,9.2µM
Cc1cccc2cc(CN(CC3CCCO3)C(=O)c3ccccc3F)c(N(C)C)nc12 (stereo not drawn),/,.,/,/,/,/,/,/,/,/
COc1cc(C(=O)Oc2ccccc2/C=N/NC(=O)c2ccc(C)cc2)cc(OC)c1OC,13µM,?,.,.,.,.,?,?,.,.
CC(C)(C)n1ncc2c(=O)n(Cc3ccc(Cl)c(C(F)(F)F)c3)cnc21,.,/,/,/,.,/,/,/,/,/
C[C@]12c3[nH]c4ccc(Cl)cc4c3CCN1C(=O)[C@@H](CC(=O)NCC13CC4CC(CC(C4)C1)C3)C[C@@H]2C(=O)N1CCOCC1,10µM,?,.,?,.,?,21µM,?,?,.
CSc1ncccc1C(=O)N1CCOc2ccc(C(C)(O)CCn3cccn3)cc2C1 (stereo not drawn),/,.,/,/,/,/,/,/,/,/
Cn1cc(CNC(=O)c2cc(COc3ccc4c(c3)CCCC4)on2)cn1,.,?,.,.,.,.,/,/,/,/
COc1ccc2nc(Nc3nc(CSc4nc5ccccc5[nH]4)cc(=O)[nH]3)nc(C)c2c1,2.8µM,.,.,.,.,.,8.2µM,?,18µM,.
COc1cc(-c2nc(C)cnc2C)cc2c1OCCN(C(=O)Cc1cc(OC)c(OC)c(OC)c1)C2,/,.,/,/,/,/,/,/,/,/
CCOC(=O)c1c(C)n(-c2ccc(C)cc2)c2c(C(C(C)=O)C(=O)O)c(Br)c(O)c(O)c12 (stereo not drawn),?,.,.,.,.,.,/,/,/,/
C=CCN1CC(c2nc3ccccc3n2CCOc2ccccc2)CC1=O (stereo not drawn),.,.,.,.,.,.,/,/,/,/
COC(=O)c1sccc1NC(=O)CN1CCN(c2ccc(F)cc2)CC1,11µM,.,.,.,.,.,?,?,.,.
CC(C)CC1C(=O)N(Cc2cn(CCC3OCCO3)nn2)CCS(=O)(=O)N1Cc1ccc(-c2ccccc2)cc1 (stereo not drawn),?,?,/,?,.,/,/,/,/,/
CC(CCc1ccc2c(c1)OCO2)NN (stereo not drawn),/,.,/,.,/,/,/,/,/,/
N#Cc1ccc(NC(=O)Nc2ccc(Oc3ccc(NC(=O)Nc4ccc(C#N)cc4)cc3)cc2)cc1,5.6µM,?,.,?,.,.,4.6µM,?,.,.
COc1ccc(CN2CCCC(c3nc(-c4ccncc4)ncc3-c3ccccc3)C2)c(OC)c1OC (stereo not drawn),/,.,/,/,/,/,/,/,/,/
CCCCC(CC)C(=O)Nc1ncc([N+](=O)[O-])s1 (stereo not drawn),11.2µM,?,-91.3,?,.,.,7.31µM,?,?,.
O=C(N/N=C/c1ccc[nH]1)c1ccc(COc2cccc3cccnc23)cc1,1.8µM,?,.,7.5µM,.,.,18µM,?,2.1µM,.
O=C(c1ccccc1)c1ccc(Cn2cc(CCCO)nn2)cc1,?,.,.,.,.,.,/,/,/,/
O=S(=O)(Nc1cc(Sc2cccc3cccnc23)c(O)c2ccccc12)c1ccc(F)cc1,0.794µM,3.98µM,-98.1,?,1.12µM,.,11.6µM,14.6µM,2.59µM,.
NC(=O)c1ncn([C@@H]2O[C@H](CO)[C@@H](O)[C@@H]2O)c1N,/,/,/,.,/,/,/,/,/,/
COc1ccccc1-n1cc([C@@H]2C[C@H]3CN(c4ccccc4)C(=O)[C@]34CCCN24)cn1,5µM,?,.,?,.,.,0.73µM,?,5.2µM,.
Brc1cccc(-c2nc3ccc(Br)cn3c2Cc2ccsc2)c1,11µM,?,/,.,.,/,23µM,?,?,.
SMILES,TGFb SMAD3 inh,S2 tox,Giardia killer,ATXN2 expr inh,HepG2 tox-1,uPA surface inh,TGFb confirm,HepG2 tox-2,TGFb CCL64 inh,TGFb COP inh
Cc1cc(C)c(S(=O)(=O)/N=C2\C=C(NS(=O)(=O)c3ccccc3)C(=O)c3ccccc32)c(C)c1,.,?,.,.,.,.,/,/,/,/
O=C1c2cc(Cl)ccc2-c2c(O)cc(Cl)cc21,11µM,.,.,?,.,.,12µM,?,8.2µM,.
Cc1cc(OCc2cc(C(=O)NC(C)c3cnn(C)c3)no2)cc(C)c1Cl (stereo not drawn),.,?,/,/,.,/,/,/,/,/
CCCCCCC1CC(CSC(=N)N)OC1=O (stereo not drawn),.,?,.,.,.,.,/,/,/,/
Oc1cccc2[nH]ccc12,/,.,/,.,/,/,/,/,/,/
COc1ccc(S(=O)(=O)Nc2cc(Sc3ncn[nH]3)c(O)c3ccccc23)cc1,3.16µM,/,.,/,3.55µM,/,11.6µM,?,2.59µM,?
Cc1cc(C(=O)CN2C(=O)NC3(CCCc4sccc43)C2=O)c(C)n1-c1ccccc1 (stereo not drawn),.,.,.,.,.,.,/,/,/,/
O=C(/C(=N\Nc1ccc([N+](=O)[O-])cc1)Sc1nnnn1-c1ccccc1)c1ccccc1,7.9µM,.,.,.,.,.,?,23µM,21µM,.
NC(=O)c1cccc(-c2ccnc3c2CC(C(=O)Nc2cccc(C(F)(F)F)c2)O3)c1 (stereo not drawn),13µM,.,/,?,.,/,21µM,.,.,.
C/C(=N\NC(=O)c1ccccc1OCCOc1ccccc1)c1ccccc1F,20µM,?,.,.,.,.,?,?,?,.
